Compound activity deposited in PubChem BioAssay by National Center for Advancing Translational Sciences (NCATS).
KB-3-1 cytotox = kills parental KB-3-1 adenocarcinoma cells. 1.4% of 400,000 active. KB-3-1 viability, CellTiter-Glo ATP luminescence, 72 h. Potency, µM (top dose mostly 46.1 µM), usual class: cytotoxic; also: % is scaled to controls: 0 for no effect and ±100 for the full control effect; nearly all actives have a fitted effect of over 60% in size
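Parental KB-3-1 viability, qHTS format: 72 h compound exposure, 37 °C; CellTiter-Glo; media-only wells and DMSO plates as controls; concentration-effect fits on corrected data.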
KB-V1 MDR tox = kills drug-selected multidrug resistant KB-V1 cells | KB-V1 MDR cells viability, CellTiter-Glo, 72 h | Potency, µM (titrated, usually from 46.1 µM), actives largely listed as cytotoxic | 3.4% of 400,000 active; also: % is scaled to controls: 0 for no effect and ±100 for the full control effect; nearly all actives have a fitted effect of over 60% in size
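qHTS viability screen in drug-selected KB-V1 MDR cells: 72 h compound treatment at 37 degrees C, ATP luminescence end point.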
PTAP TSG101 blk = blocks PTAP/TSG101 interaction to inhibit HIV-1 budding; Q99816; Fluorescence polarization, FITC-PTAP peptide / Tsg101 binding; AID 493005; 340,000 tested, under 10 active; Potency, µM (series often up to 115 µM), for inactives: at the top dose activity change, negative = inhibition, hits mostly inhibitors; active = well fitted inhibition curve with a large enough effect in the main read-out, with a control signal flat, not every such curve was filed as active; inconclusive = small, poorly fitted or top-dose-only effect, or effect the other way, or a change in a side signal; inactive = no such curve, though single readings can be large or run the other way; also: % of control where 0% means no effect
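FP read-out: FITC-PTAP peptide, 50 nM final, binding Tsg101 binding domain, 10 uM final; 20 min, r.t.; 10 mM HEPES pH 7.5, 0.15 M NaCl, 0.01% Tween 20, 3 mM EDTA, 0.1 mM TCEP.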
SW480 rereplic = induces DNA re-replication in SW480 colon adenocarcinoma cells; SW480 DNA re-replication, Hoechst DNA content imaging, 48 h; Potency, µM (series often up to 46.1 µM), without a hit: at the highest dose re-replication activation, most hits filed as activators; 1.8% of 340,000 active; AID 624297; also: % of control where 0% means no effect; nearly all actives have a fitted effect of over 55% in size
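Hoechst fluorescence of nuclei (405 nm excitation, 500-530 nm emission) measured by plate-scanning imager after 48 hr compound exposure at 37 C; re-replication scored as increased number of nuclei with elevated intensity.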
RGS4 inh = blocks human RGS4-accelerated GTP hydrolysis | P49798 | Transcreener GDP fluorescence polarization, RGS4-accelerated GTP hydrolysis | Potency, µM (titrated, usually from 114 µM), for the others: top-dose activity change, negative = inhibition, usual class: inhibitors | 0.039% of 390,000 active | AID 504845; also: % is scaled to controls: 0 for no effect and ±100 for the full control effect; nearly all actives have a fitted effect of over 75% in size
Target sequence (P49798 whole entry, looked up): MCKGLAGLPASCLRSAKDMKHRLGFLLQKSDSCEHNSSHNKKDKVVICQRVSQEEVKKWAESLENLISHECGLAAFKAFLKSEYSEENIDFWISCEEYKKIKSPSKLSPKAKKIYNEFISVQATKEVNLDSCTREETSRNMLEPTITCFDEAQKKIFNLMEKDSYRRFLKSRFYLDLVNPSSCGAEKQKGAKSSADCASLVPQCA
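MLSMR compounds (23 nl, pin-transferred) preincubated 10 min at room temperature with a 500nM (2x) first reagent, then RGS4 at 900nM (2x) plus Transcreener GDP mix added; fluorescence polarization (620/688 nm) read before and after 90 min at 30 °C.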
MCF10A rerep = DNA re-replication induction in MCF 10a cells; MCF 10A DNA re-replication, Hoechst nuclear intensity, 48 h; Potency, µM (highest dose often 46.1 µM), for inactives: top-dose activity, positive = re-replication, actives largely listed as activators; 2.9% of 350,000 active; also: % of control where 0% means no effect; nearly all actives have a fitted effect of over 50% in size
The depositor's hits bear a star; i = inactive; ? = inconclusive; / = no result shown; [ ] = dose if it differs, or a comment. A selection: hits, their analogues and other compounds. The true share with any hit is near 6.6%. Unless noted, calls follow the shape of the dose curve; as a rule, active = well fitted curve in the direction sought with a large enough effect; inconclusive = small, poorly fitted or top-dose-only effect, or another doubt; inactive = no such curve, though single readings can be large; an effect the other way counts as inactive or inconclusive. Potency is read from the fitted curve at half-maximal effect.

SMILES	KB-3-1 cytotox	KB-V1 MDR tox	PTAP TSG101 blk	SW480 rereplic	RGS4 inh	MCF10A rerep
CCC(C)c1ccccc1N1CC(C(=O)Nc2cc(S(=O)(=O)N3CCOCC3)ccc2OC)CC1=O (centres undefined)	i	i	-6%	16µM*	-26%	9%
CC(C)(C)c1csc(NC(=O)CCS(=O)(=O)c2ccc(F)cc2)n1	i	i	/	/	/	/
CCOc1ccc(N(C)c2ccc(/C=C3/SC(=S)NC3=O)cc2)cc1	i	i	21%	?	-45%	4.1µM*
CCn1cc2nc(SCc3ccc(F)cc3)n(CCc3ccccc3)c(=O)c2n1	i	i	/	/	4%	/
Cc1ccc(CN2C(=O)CC(c3ccc(Cl)cc3)c3c(C)nn(-c4nc(C)cc(C)n4)c32)cc1 (centres undefined)	i	i	/	/	26%	/
O=C(CN1C(=O)COc2ccc(S(=O)(=O)NC3CCCC3)cc21)Nc1ccc(Cl)cc1	i	?	/	/	-29%	/
Cn1cc([N+](=O)[O-])c(C(=O)Nc2ccc(C(=O)N3CCCCC3)cc2)n1	23µM*	?	-3%	15µM*	6%	21µM*
CCc1ccccc1NC(=O)c1ccc2nc(C(C)C)oc2c1	?	?	/	/	7%	/
O=[N+]([O-])c1ccc(/C=N/Nc2ccnc3cc(Cl)ccc23)o1	i	i	-3%	3.7µM*	-31%	12%
CC[n+]1c(C=C2C=C(C)OC(C)=C2)sc2ccccc21	?	?	-1%	18µM*	2%	?
CCCCOc1ccc(S(=O)(=O)NCc2csc(-c3ccc(OC)cc3)n2)cc1	/	/	/	/	23%	/
CCCOc1ccc(C2c3c(-c4ccccc4O)n[nH]c3C(=O)N2CCc2ccccc2)cc1OCC (centres undefined)	i	i	/	/	3%	/
O=c1c(S(=O)(=O)c2ccccc2)cn(Cc2cccc(F)c2)c2cc(N3CCOCC3)c(F)cc12	i	i	/	/	0%	/
O=c1cnn(Cc2ccc(Cl)c(Cl)c2)c2ccccc12	?	?	-4%	-14%	-6%	8%
CC1Cc2cc(S(=O)(=O)NCc3ccccc3Cl)ccc2N1C(=O)C1CCC1 (centres undefined)	23µM*	?	/	/	-8%	/
Cc1ccc(Nc2nc(N/N=C/c3c[nH]c4ccccc34)nc(N3CCOCC3)n2)cc1	i	?	0%	13µM*	18%	?
COc1cc(OC)cc(-c2nc3nc(C)c(CCC(=O)Nc4ccc(F)cc4F)c(C)n3n2)c1	i	i	/	/	9%	/
Cc1ccc(OCC(=O)OC(C)CN2CCCCC2)cc1 (centres undefined)	i	i	-1%	-100%	-21%	1µM*
COc1ccc(C(=O)c2ccc(N(C)C)cc2)c2ccccc12	5.2µM*	2.1µM*	-5%	-3%	0%	-3%
CCOC(=O)C1=C(NC(=S)NC(=O)c2ccccc2)c2ccccc2CC1(C)CC (centres undefined)	16µM*	?	-3%	10%	-12%	13µM*
CCOC(=O)c1cnc(SC)nc1Nc1cccc(F)c1	i	15µM*	-3%	1%	-7%	-3%
CCOC(=O)N1CC=C2C(C#N)=C(N)C(C#N)(C#N)[C@H](c3ccsc3)[C@H]2C1	?	15µM*	-7%	12%	-41%	12%
COc1ccc(Oc2nc(-c3ccccn3)ncc2OC)cc1	i	i	-5%	-7%	31%	-9%
CC(=O)Nc1cccc(-c2cc(NC=O)c3ncc(-c4ccc(C(C)=O)cc4)n3c2)c1	i	i	/	/	/	/
CCOCCc1nnc(NC(=O)CCS(=O)(=O)c2ccccc2)s1	i	i	-4%	?	-15%	21µM*
Cc1ccc(NC(=O)/C=C/c2ccco2)nc1	0.16µM*	0.1µM*	0%	?	-16%	?
c1coc(-c2nc3n(n2)C2(CCCCC2)[C@@H]2CCCC[C@@H]2N3)c1	i	i	/	/	5%	/
